Screening data deposited in PubChem by The Scripps Research Institute Molecular Screening Center.
Only some compounds are listed: those with a hit (about 0.83% of all), similar ones and a draw of the others.
S1P4 ag – S1P4 receptor agonists, primary screen, cell-based; actives 0.35% (n = 220,000); activation, % at 4.98 µM; Sphingosine 1-phosphate receptor 4 (Homo sapiens), O95977; S1P4-expressing cell line, agonist reporter assay; AID 1509, 2009; in the data active means activation above about 11%
Hsp70 act – Hsp70 transcriptional activators, primary screen, cell-based, HeLa, Hsp70 promoter luciferase, luminescence, 10 µM. HeLa Hsp70 promoter luciferase reporter; scaled: vehicle 0, proteasome-inhibitor control 100%. activation, % at 10 µM. actives 0.04% (n = 200,000);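 active means activation above the mean across all tested compounds plus 3 SD, cutoff set per campaign, cut at about 5.5% in these data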
S1P4 antagonist – S1P4 receptor antagonists, primary screen, cell-based. Sphingosine 1-phosphate receptor 4 (Homo sapiens), O95977. S1P4-expressing cells, antagonist mode, reporter read-out. actives 0.26% (n = 220,000). inhibition, % at 4.98 µM; in the data active means inhibition above about 29%
S1P3 antagonist – S1P3 receptor antagonists, primary screen, cell-based | actives 0.27% (n = 170,000) | AID 485, 2006 | inhibition, % at 4.98 µM | CHO S1P3 NFAT-BLA reporter, FRET fluorescence, antagonist mode | Sphingosine 1-phosphate receptor 3 (Homo sapiens), Q99500;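 active means inhibition above the plate cutoff, the mean inhibition of test wells on that plate plus 3 SD, cut at about 28% in these data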;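 further: cells challenged with S1P at its EC80 of 0.8 µM; blue over green emission ratio from cleaved BLA substrate after 4 h stimulation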
Pf gamet viab – late stage P. falciparum gametocyte viability inhibitors, primary screen, ATP luminescence, HTS | P. falciparum stage V gametocytes, 24 h | inhibition, % at 10.9 µM | actives 0.065% (n = 150,000);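 active means inhibition above the mean plus 3 SD of compounds within the control limits, set per campaign, cut at about 38% in these data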
S1P4 agonist cf – S1P4 receptor agonists, retest, confirmation, cell-based, high throughput; shares compounds with S1P4 ag; S1P4 agonist cell-based reporter assay; activation, % at 4.98 µM; actives 7% (n = 740); AID 1523, 2009; in the data active means activation above about 12%
S1P1 agonist – S1P1 receptor agonists, human, counter-screen for S1P4 agonist project, cell-based. shares compounds with S1P4 ag. S1P1 agonist cell-based assay, activation. activation, % at 4.98 µM. actives 4% (n = 740). AID 1563, 2009; in the data active means activation above about 21%
Target sequence (P21453 whole entry, looked up): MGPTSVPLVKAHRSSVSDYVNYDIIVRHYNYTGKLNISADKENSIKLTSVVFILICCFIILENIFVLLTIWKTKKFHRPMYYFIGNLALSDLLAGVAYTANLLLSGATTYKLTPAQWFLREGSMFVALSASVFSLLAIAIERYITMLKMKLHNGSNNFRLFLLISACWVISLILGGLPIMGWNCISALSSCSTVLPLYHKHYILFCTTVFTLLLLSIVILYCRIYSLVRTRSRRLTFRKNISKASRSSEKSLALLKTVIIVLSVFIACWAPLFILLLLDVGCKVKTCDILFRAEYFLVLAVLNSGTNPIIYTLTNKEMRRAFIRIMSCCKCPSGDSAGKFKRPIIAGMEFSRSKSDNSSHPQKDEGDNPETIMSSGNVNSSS
Of the large screens only hits and unclear results are named; the others gave an inactive call (follow-up assays come after a bar, where shown).

CC(C)=CCN1CCN(Cc2cccn2-c2ccccn2)CC1CCO (configuration not stated)	none
Cc1ccc(S(=O)(=O)N(C)C)cc1NC(=O)COC(=O)c1n[nH]c(=O)c2ccccc12	S1P4 ag 25.2 | S1P4 agonist cf inactive | S1P1 agonist inactive
CCOC(=O)C(=CNc1ccc(OC)cc1[N+](=O)[O-])C(=O)OCC	none (no result: Hsp70 act)
CCSc1nnc(N2C(=O)c3ccc(C(=O)c4ccc(C(=O)O)cc4)cc3C2=O)s1	none (no result: S1P4 ag, Hsp70 act, S1P4 antagonist, S1P3 antagonist)
CC(NC(=S)NCCCN1CCOCC1)C12CC3CC(CC(C3)C1)C2 (configuration not stated)	none
CC(=O)Nc1cccc(N=NN2CCCCC2)c1	none
O=C(O)c1cc2c(ccc3ccccc32)oc1=O	none (no result: S1P3 antagonist)
O=C(CNCc1cccc2ccccc12)Nc1ccccc1[N+](=O)[O-]	none
O=C(Cc1ncc(C(F)(F)F)cc1Cl)NCCc1ccccn1	S1P4 ag 13.0 | S1P4 agonist cf inactive | S1P1 agonist inactive
CS(=O)(=O)N1CCCC(C(=O)Nc2ccc3c(c2)OCCO3)C1 (configuration not stated)	none
O=C(CN1CCN(c2ccccc2O)CC1)Nc1ccc2c(c1)CCC2	S1P4 ag 13.4 | S1P4 agonist cf inactive | S1P1 agonist inactive
NC(=S)N/N=C/c1coc2ccc(F)cc2c1=O	S1P4 ag 36 (no result: Hsp70 act) | S1P4 agonist cf inactive | S1P1 agonist inactive
Cc1ccc(N=Cc2nc(-c3ccc(C)cc3)oc2O)cc1	S1P4 ag 15 (no result: Pf gamet viab) | S1P4 agonist cf inactive | S1P1 agonist inactive
OC1(c2cccnc2)CCN(Cc2nnnn2Cc2ccccc2)CC1	S1P4 ag 53 | S1P4 agonist cf inactive | S1P1 agonist inactive
CCOc1ccc(NC(=O)Nc2cccn(Cc3ccccc3)c2=O)cc1	S1P4 ag 38.0 | S1P4 agonist cf inactive | S1P1 agonist inactive
CC(=O)Nc1nn(C)c2nc(C)cc(C)c12	S1P4 ag 28 | S1P4 agonist cf inactive | S1P1 agonist inactive
CCCc1nn(C)c(C(N)=O)c1[N+](=O)[O-]	S1P4 ag 11.9 | S1P4 agonist cf inactive | S1P1 agonist inactive
C[C@H]1C=C(C(=O)NCc2ccccc2)O[C@@H](OCc2ccc(CO)cc2)C1	none
Cc1cc(C)c(NC(=S)NC(NC(=O)c2ccccc2)C(Cl)(Cl)Cl)c(C)c1 (configuration not stated)	none
CCOC(=O)c1cc2c(=O)n3ccccc3nc2n(CCCOC)c1=NC(=O)C(C)(C)C	S1P4 ag 16 (no result: S1P3 antagonist, Pf gamet viab) | S1P4 agonist cf inactive | S1P1 agonist inactive
Cc1ccc(NC(=S)N=Nc2c(O)n(C)c3ccc(S(=O)(=O)N4CCOCC4)cc23)cc1C	none (no result: Pf gamet viab)
COc1ccc(NC(=O)Cc2ccc(Cl)c(Cl)c2)cn1	none
Oc1ccc(-n2cnnn2)cc1	S1P4 ag 30 (no result: S1P3 antagonist) | S1P4 agonist cf inactive | S1P1 agonist inactive
Oc1cccc(/C=N/Nc2cc(N3CCOCC3)nc(N3CCOCC3)n2)c1	S1P4 ag 13.2 | S1P4 agonist cf inactive | S1P1 agonist inactive
COC(=O)Cn1cc([N+](=O)[O-])nc1C	none (no result: Pf gamet viab)
CN(CCOc1ccccc1)C(=O)c1cc([N+](=O)[O-])cc([N+](=O)[O-])c1	none
CCCCC(=O)NCCc1ccc(OC)cc1	S1P4 ag 25.5 (no result: S1P3 antagonist, Pf gamet viab) | S1P4 agonist cf inactive | S1P1 agonist inactive
Cc1c(N/C(=N/S(=O)(=O)c2ccc(F)cc2)c2ccccc2)c(=O)n(-c2ccccc2)n1C	S1P4 ag 14 | S1P4 agonist cf inactive | S1P1 agonist inactive
Cc1ccc(CN2CCN(Cc3cn[nH]c3-c3cccc(F)c3)CC2CCO)o1 (configuration not stated)	S1P4 ag 15 | S1P4 agonist cf inactive | S1P1 agonist inactive
CCCCCCCCCCn1ccc(=N)cc1	none (no result: Hsp70 act)
CCc1nc(N)c(C#N)c(-c2cccc3ccccc23)c1C	S1P4 ag 16.3 (no result: S1P3 antagonist) | S1P4 agonist cf inactive | S1P1 agonist inactive
O=C(NCc1ccccn1)C(=O)Nc1cccc2ccccc12	none
